Rce1 inh: yeast Ras-converting enzyme inhibition; Q03530; yeast membranes, quenched prenylated peptide cleavage fluorescence; calls only; 290,000 tested, 0.27% active; AID 2563;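 active = fall in fluorescence gain of 50% or more versus controls, with final raw signal at or below 3038400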
TMEM16A inh: inhibitors of mouse TMEM16A calcium-activated chloride channel | Q8BHY3 | HEK293 TMEM16A/YFP iodide influx fluorescence, ionomycin | normalized B-score (activity score, 25-100; higher = stronger inhibition) at 10 µM | 310,000 tested, 1.2% active | AID 588511;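 active = ratio plate-corrected score three or more library SD toward inhibition, starting fluorescence score within five deviations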;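 also: score derived from kinetic fluorescence span divided by baseline fluorescence per well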
CHT block: inhibits the human high affinity choline transporter; AID 488975; CHT-expressing cells, membrane potential dye, choline response; active compounds read low; B-score at 10 µM; 310,000 tested, 0.86% active; Q9GZV3;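 active = B-score over 3 SD under the library average, and starting fluorescence ratio not unusually high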;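 also: choline stimulus applied at its EC90 after an EC20 pre-addition; B-score computed on integrated fluorescence ratio after choline addition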
TMEM16A act: mouse TMEM16A channel activation, primary screen | Q8BHY3 | HEK293 TMEM16A/YFP-H148Q/I152L, iodide quench fluorescence; active compounds read low | B-score at 10 µM | 340,000 tested, 0.3% active;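 active = fluorescence-ratio B-score plate-corrected deviation score at least 3 library SD below zero, with starting fluorescence score within 5 deviations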;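 also: channel opened by trigger with iodide after compound preincubation; score built on the fluorescence ratio of max minus min over baseline; more negative score means more quench and so TMEM16A activation or potentiation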
Kir21 inh: Kir2.1 (mouse) channel inhibition; P35561; HEK293-Kir2.1, FluxOR thallium flux fluorescence; active compounds read low; B-score at 10 µM; 310,000 tested, 0.85% active; AID 1672;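 active = fluorescence ratio B-score at or below minus 3 SD of library scores, with starting-brightness B-score within 2 SD, cut at about -4.2 in these data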;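 also: channel flux triggered by added potassium and thallium sulfate stimulus; B-score of peak minus minimum fluorescence over baseline after thallium stimulus; more negative B-score means stronger Kir2.1 block with less thallium influx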
CHT PAM: allosterically activates the human high affinity choline transporter. Q9GZV3. CHT-expressing cells, membrane potential dye, choline EC20; active compounds read high; LV-AA mutant CHT in HEK293 cells. B-score at 10 µM. 310,000 tested, 0.49% active. AID 488977;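 active = initial fluorescence not abnormally high and integrated response B-score, plate-corrected, over 3 SD above library mean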
CHT activ conf: human CHT activation, confirmatory screen; shares compounds with CHT PAM; CHT-expressing cells, membrane potential dye fluorescence (FDSS); % of choline EC20–EC90 response window; HEK293 expressing CHT LV-AA mutant; choline added at its EC20; activation, % at 10 µM; 2,500 tested, 91% active; AID 504833;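 active = primary screen active, with duplicate mean activation above negative control mean plus 3 SD, cut at about 11% in these data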
HEK293 MP dye: counter-screen for CHT activators: effect in parental HEK293 cells; shares compounds with CHT PAM; membrane potential dye fluorescence (FDSS); measured after EC20 choline addition; ratio readout change at 10 µM, hits read low; 2,500 tested, 62% active; AID 623908;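 active = duplicate-averaged ratio beyond 3 SD from buffer wells, up or down, though filed actives are nearly all decreases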
Hits are given with their value; 0 = inactive; ? = inconclusive; - = not tested or not shown. Compounds with a hit are over-represented: about 3.2% of the library has one in this group of screens.

SMILES	Rce1 inh	TMEM16A inh	CHT block	TMEM16A act	Kir21 inh	CHT PAM	CHT activ conf	HEK293 MP dye
COc1cnc(-c2ccccn2)nc1NC(C)C	0	0	0	0	0	7.8	27	-58
Oc1cccc(O)c1O	-	0	0	-	-	0	-	-
Cc1cc(C)c2c(n1)nn1c(NCCN3CCOCC3)cc(C)nc21	?	0	0	0	0	6.9	50	-73
O=C(COC(=O)c1c2c(nc3ccccc13)CCCCC2)NCc1ccc2c(c1)OCO2	0	0	0	0	0	8.7	36	0
CC(=O)N(CCC(c1ccco1)C(C)C)Cc1ccc(Cl)cc1 (configuration not stated)	0	0	0	0	0	7.4	26	0
O=C(COc1ccccc1)NCC(c1ccco1)N1CCN(c2ccccc2)CC1 (configuration not stated)	0	0	0	0	0	8	45	0
COc1ccc(N2CCN(c3cc(C)c4ccccc4n3)CC2)cc1	0	0	0	0	0	0	-	-
COC(=O)c1cc2c(ccn2-c2ccc(F)cc2)n1CC(C)C	0	100	0	0	0	0	24	0
c1cnc2c(c1)ccc1cccnc12	0	0	0	0	0	6.6	62	-105
O=C(NC1CCCCC1)C(c1cccs1)N(Cc1cccs1)C(=O)c1ccco1 (configuration not stated)	0	0	0	0	0	0	29	0
COc1cc(NC(=O)C2C3CCC(O3)C2C(=O)O)cc(OC)c1 (configuration not stated)	0	0	0	0	0	0	-	-
COCCSc1nc(N)c2c3c(sc2n1)CN(C)CC3	0	0	0	0	0	6.39	41.3	-50.9
Cc1cc(N2CCOCC2)c2c(N)cc(C)c(C)c2n1	0	0	0	0	0	0	55.0	-73.4
CCc1ccccc1NCC(=O)Nc1ccccc1C(=O)OC	0	0	0	0	0	0	-	-
Cn1c(=O)c([N+](=O)[O-])c(NCCCn2ccnc2)c2ccccc21	0	0	0	0	0	0	58	-55
CCOC(=O)c1cc(-c2ccc(/C=C3/C(=O)N(c4ccc(C(=O)O)cc4)N=C3C)o2)ccc1Cl	0	0	0	0	0	0	-	-
Cc1nnc(SCCn2c(N3CCN(C)CC3)nc3c2c(=O)[nH]c(=O)n3C)s1	0	0	0	0	0	6.9	59	-67
Cc1ccc(CCNC(=O)c2sc3nc4n(c(=O)c3c2C)CCC4)cc1	0	0	0	0	0	0	-	-
COCCNc1ccnc2c(Cl)cccc12	-	0	0	0	0	6.3	57	-61
Cc1ccc2cccc(OCc3nnc(SCC(=O)O)n3C)c2n1	0	0	0	0	0	0	51	-53
CC(C)(C)OC(=O)C[C@@H]1C/C=C\C[C@@H](CC(=O)N(CCO)Cc2ccccc2)C(=O)N[C@@H](c2ccccc2)COC1=O	-	-	-	0	-	-	-	-
COC(=O)C1=C(COc2ccc(C=O)cc2OC)NC(=O)NC1c1cc(C)ccc1C (configuration not stated)	0	0	0	0	0	0	-	-
O=C(NN=C1CCCCC1)c1ccccc1-n1cccc1	0	0	0	0	0	0	-	-
COCCCNC(=O)CCC(=O)Nc1ccc2nc(N3CCOCC3)cc(C)c2c1	0	0	0	0	0	7.97	37.0	-52
O=C(CSc1ccc(Cl)cc1)NNC(=O)c1ccncc1	-	-	-	0	-	-	-	-
CCOc1ccccc1NC(=O)NNC(=O)COc1cccc(C)c1C	0	0	0	0	0	0	-	-
CC1(c2ccccc2)CC(c2ccccc2)=Nc2ccccc2N1 (configuration not stated)	0	0	0	0	0	0	-	-
CCOC(=O)[C@@H](C)N(C(=O)OC(C)(C)C)S(=O)(=O)N(Cc1ccccc1)[C@H](C(=O)OC)C(C)C	-	-	-	0	-	-	-	-
COC(=O)Cn1cnc2c(nnn2-c2cccc(OC)c2)c1=O	0	0	0	-	0	0	-	-

Screens (PubChem BioAssay)
